Test results: PubChem BioAssay (NCI)
About 79,000 compounds went through this panel and 15% of them were active in at least one assay; those are over-represented in the sample as a whole. Rule as the data show it: active = growth inhibition above about 70%; inactive = the rest.

Tests used:
[1] = NCI Yeast Anticancer Drug Screen. Data for the rad50 strain (AID 155);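 also: 0% = growth of vehicle-only cultures of the same strain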; conditions: S. cerevisiae rad50 strain growth inhibition; at 50.0 µM; stronger effect = higher value
In short: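 Vehicle-treated cultures provide the reference for the growth inhibition reported for compound-exposed, repair-deficient yeast.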

[2] = NCI Yeast Anticancer Drug Screen. Data for the mec2-1 strain (AID 157); conditions: S. cerevisiae mec2-1 strain, at 50.0 µM, stronger effect = higher value
In short: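 Mutant yeast (mec2-1) grown with compound; growth inhibition relative to vehicle control reported.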

[3] = NCI Yeast Anticancer Drug Screen. Data for the sgs1 mgt1 strain (AID 161);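 also: 0% = growth of cultures given vehicle only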; conditions: S. cerevisiae sgs1 mgt1 strain, at 50.0 µM, stronger effect = higher value
In short: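 Yeast cells carrying a defined DNA-repair defect were exposed to test compounds. Growth inhibition was measured relative to vehicle-treated controls.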

[4] = NCI Yeast Anticancer Drug Screen. Data for the cln2 rad14 strain (AID 165);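 also: 0% = growth equal to vehicle treated cultures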; conditions: S. cerevisiae cln2 rad14 strain, at 50.0 µM, stronger effect = higher value
In short: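 Readout is yeast growth inhibition versus vehicle-treated controls, using a strain with cln2 and rad14 alterations exposed to compound.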

[5] = NCI Yeast Anticancer Drug Screen. Data for the bub3 strain (AID 167); conditions: S. cerevisiae bub3 mutant strain, at 50.0 µM, stronger effect = higher value
In short: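 Mutant yeast screening strain plus compound; vehicle-treated cultures serve as the 0% inhibition reference.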

[6] = NCI Yeast Anticancer Drug Screen. Data for the mlh1 rad18 strain (AID 175); conditions: S. cerevisiae mlh1 rad18 strain growth inhibition; at 50.0 µM; stronger effect = higher value
In short: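 Genetically defined yeast (DNA repair-deficient) exposed to compounds; growth inhibition determined relative to vehicle.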

Measured: growth inhibition

NC(=S)NNC(=O)c1ccc([N+](=O)[O-])cc1
inactive: [1] 10.4% | [2] 18.9% | [3] -3.1% | [4] -17.9% | [5] 1.35% | [6] 36.9%

COc1ccc(N=C2S/C(=N\C(=Nc3ccccc3)SCc3ccccc3)N(c3ccccc3)C2=Nc2ccc(OC)cc2)cc1
inactive: [1] -4.55% | [2] -5.85% | [3] -8.25% | [4] 4.05% | [5] -6.8% | [6] 5.25%

Nc1ccc2ccccc2c1C(=O)c1ccccc1
inactive: [1] 0.95% | [2] -1.55% | [3] -15.2% | [4] 37.1% | [5] -23.6% | [6] -5.75%

Cc1ccc(S(=O)(=O)NC2C(=O)c3ccccc3C(=O)C2n2cnc3ccccc32)cc1 (stereo unspecified)
inactive: [1] 14.3% | [2] 1.8% | [3] -10.9% | [4] -16.9% | [5] -14.9% | [6] -28.8%

CCc1nc2c(c(=O)[nH]1)C(c1ccc(Cl)cc1)C(C)(C)O2 (stereo unspecified)
inactive: [1] -1.2% | [2] -22.6% | [3] -17.4% | [4] 4.45% | [5] 1.1% | [6] -7.4%

COc1ccc(C2C(Cl)C(=O)N2NC(=O)c2ccccc2O)cc1 (stereo unspecified)
inactive: [1] -27.2% | [2] -17.4% | [3] -38.1% | [4] -1.45% | [5] -4.6% | [6] -34.8%

CC(=O)N(C1CCCCC1)C1CCCCC1
inactive: [1] 30.2% | [2] 20.6% | [3] 13.4% | [4] -2.05% | [5] -2.2% | [6] 45%

O=C1CCC2c3ccccc3NCN12 (stereo unspecified)
inactive: [1] 7.05% | [2] 7.75% | [3] -35.6% | [4] 22.4% | [5] -15.2% | [6] -31.8%

COc1ccc(C(O)c2ncccc2C)cc1OC (stereo unspecified)
inactive: [1] -0.3% | [2] 31.3% | [3] 20.1% | [4] -9.35% | [5] 24.8% | [6] 22.3%

O=C(CC/C(CC(=O)c1ccc(Cl)cc1)=N\O)Nc1cccc(Cl)c1
inactive: [1] -31.9% | [2] -2.4% | [3] -6.45% | [4] -3.85% | [5] 0.7% | [6] -11.6%

CCCCCCCCCc1ccc(OCCOC(=O)OCCOc2ccc(CCCCCCCCC)cc2)cc1
inactive: [1] 40.9% | [2] -21.9% | [3] 16% | [4] 13.8% | [5] 4.4% | [6] 31.6%

CC(=O)OCC1OC(N2C(=O)/C(=C/c3ccc4c(c3)OCO4)SC2=S)C(OC(C)=O)C(OC(C)=O)C1OC(C)=O (stereo unspecified)
inactive: [1] 1.5% | [2] -12.2% | [3] -20.9% | [4] 1.15% | [5] 0.15% | [6] 0.2%

CCCCC#CCN(CCCC)CCCC
inactive: [1] -19.6% | [2] 1% | [3] -2.55% | [4] 13.3% | [5] 11.3% | [6] -29%

Cc1cccc2c1C(=O)OC2(c1cccc2ccccc12)c1cccc2ccccc12
inactive: [1] -16.4% | [2] 3.9% | [3] 4.5% | [4] -15.7% | [5] 0% | [6] 1.6%

O=C(O)c1ccc(C(=O)O)c(C(=O)Nc2ccc3c(c2)C(=O)c2ccccc2-3)c1
inactive: [1] 41.9% | [2] -26.6% | [3] -2.15% | [4] -2.85% | [5] 9.7% | [6] 48.9%

O=CNc1ccccc1Cc1ccccc1
inactive: [1] 13.2% | [2] -24% | [3] 4.5% | [4] 7.85% | [5] 4.25% | [6] 1.65%

Cc1c(O)ccc(N=O)c1O
inactive: [1] 20.4% | [2] 2.6% | [3] 18.9% | [4] 35.8% | [5] -1.6% | [6] 8.15%

OC1CC=CC1
inactive: [1] 2.45% | [2] -3.5% | [3] -4.6% | [4] 0.35% | [5] 8.25% | [6] -12.8%

CC(=O)Oc1ccccc1/C=C1/C=C(c2ccccc2)OC1=O
inactive: [1] 6.4% | [2] -7.55% | [3] -0.55% | [4] -39.1% | [5] -16.8% | [6] 0.2%

Cc1ccc(N)c(C(O)(C(F)(F)F)C(F)(F)F)c1
inactive: [1] -5.7% | [2] 1.5% | [3] 12.5% | [4] 15.6% | [5] 16.6% | [6] 16.6%

CC(=O)NC1=C(N2CCC2C)C(=O)c2ccccc2C1=O (stereo unspecified)
inactive: [1] -2.4% | [2] 0.8% | [3] 6.15% | [4] -4.4% | [5] -43.9% | [6] -11.4%

C/C(C=C1C(=O)NC(=S)NC1=O)=C\c1ccccc1
inactive: [1] 13.5% | [2] -2.55% | [3] 8.35% | [4] -4.55% | [5] -8.5% | [6] 14.1%

Cc1cc(C)c(C2CC(O)C(CO)O2)cc1C (stereo unspecified)
inactive: [1] -2% | [2] -20.9% | [3] -10.1% | [4] 14.1% | [5] -3.35% | [6] 21.4%

O=C([O-])c1ccc2c(c1)-c1nc-2nc2[n-]c(nc3nc(nc4[n-]c(n1)c1ccc(C(=O)[O-])cc41)-c1cc(C(=O)[O-])ccc1-3)c1ccc(C(=O)[O-])cc21.[Fe+2]
inactive: [1] -1.2% | [2] -0.5% | [3] -13.6% | [4] 3.65% | [5] 7.5% | [6] -1.75%

CC(=O)Nc1cc(N)cc(C(=O)O)c1
inactive: [1] 37% | [2] -0.9% | [3] 9.15% | [4] 9.75% | [5] -33.9% | [6] -7.5%

CN=S(=O)(OCCCCOS(=O)(=NC)c1ccc(C)cc1)c1ccc(C)cc1 (stereo unspecified)
inactive: [1] 10.6% | [2] -14.4% | [3] -26.4% | [4] -22.8% | [5] -23.4% | [6] -71.5%

CCOC(=O)C(C(C)=O)C(c1ccc(N(C)C)cc1)c1ccc(N(C)C)cc1 (stereo unspecified)
inactive: [1] 4% | [2] -4.35% | [3] -6.6% | [4] -2.4% | [5] 3.95% | [6] -3.4%

COc1ccc(-c2cc(=O)c3cc(O)ccc3o2)c(OC)c1OC
inactive: [1] 8% | [2] 16% | [3] 11.4% | [4] -6.95% | [5] -6.5% | [6] -10.8%

C=CCOc1ccc(C2C(C(=O)OCC)C(=O)CC(C)(O)C2C(=O)OCC)cc1OC (stereo unspecified)
inactive: [1] -6.25% | [2] -11.3% | [3] -7.15% | [4] -24% | [5] 1.35% | [6] -7.45%

CC(C)OC(=O)CC1CCCCC1
inactive: [1] -4% | [2] -4.4% | [3] -14.1% | [4] 2.95% | [5] 3.9% | [6] 3.15%

O=C(O)CCCC#CCCCC(=O)O
inactive: [1] 10.4% | [2] 4.5% | [3] 2% | [4] 17.3% | [5] 25.8% | [6] -13.7%

CC(C)N(CCSC(=O)N1c2ccccc2Sc2cccnc21)C(C)C
inactive: [1] -2% | [2] 0.8% | [3] -18.9% | [4] -12.3% | [5] 1.45% | [6] 1.6%

CC(=O)N(C)CCc1c[nH]c2ccccc12
inactive: [1] -18.4% | [2] -37.5% | [3] -33.9% | [4] 13.2% | [5] 9.85% | [6] -4.8%

CNC(=O)Nc1cc(C)ccc1Cl
inactive: [1] -0.9% | [2] -6.05% | [3] -8.55% | [4] -70% | [5] 1.15% | [6] -6.7%

CC(=O)C(Cc1ccccc1)(Cc1ccccc1)C(C)=O
inactive: [1] 3.3% | [2] -0.95% | [3] -8.3% | [4] 7.45% | [5] 1.35% | [6] 2%

CC1=Nc2cc(C)c(C)cc2N2C1=CC1=C(C(=O)c3cc4ccccc4cc3C1=O)C2C (stereo unspecified)
inactive: [1] 16% | [2] 9.8% | [3] 16.2% | [4] 23.1% | [5] -3.85% | [6] 23.6%

O=C(N/N=C/c1ccccc1)c1c(-c2cccnc2)cnc2ccccc12
inactive: [1] -12.8% | [2] -9.3% | [3] -10.6% | [4] 10.9% | [5] 12.3% | [6] 14.3%

c1ccc(C2NC(c3ccccc3)c3c(ccc4ccccc34)O2)cc1 (stereo unspecified)
inactive: [1] 20.1% | [2] -2.1% | [3] 13.1% | [4] -19.9% | [5] -5.15% | [6] 20.6%

COc1cc(C(=O)n2ncc(C(C)=O)c2C)cc(OC)c1OC
inactive: [1] -3.75% | [2] -17.5% | [3] 12.9% | [4] 10.9% | [5] 0.3% | [6] 8.45%

c1cc(-c2nnc(-c3ccncc3)s2)ccn1
inactive: [1] 6.2% | [2] -1.35% | [3] -9.25% | [4] 32.5% | [5] 14.5% | [6] -8.15%

O=C(O)c1cc(-c2ccc(-c3ccccc3)cc2)nc2cc3ccccc3cc12
inactive: [1] -15.7% | [2] -3.9% | [3] -2.15% | [4] -20.6% | [5] -54.9% | [6] 22%
